Only some compounds are listed: those with a hit (about 21% of all), similar ones and a draw of the others.
Shiga toxin inh = A qHTS for Small Molecule Inhibitors of Shiga Toxin. Vero cells, Shiga toxin protein synthesis inhibition reporter. inhibition, % at 38.7 µM. hit rate 9.2% among 290,000; in the data active means inhibition mostly above about 28%, no sharp cut-off; inactive means mostly below about 43%; further: 0% is about no effect
AMA1 RON2 block = qHTS for Inhibitors of AMA1-RON; Towards Development of Antimalarial Drug Lead: Primary Screen; Plasmodium falciparum AMA1 (3D7) - RON2 peptide interaction; AlphaScreen AMA1-biotinylated RON2 peptide binding; Potency, µM (highest dose often 58.2 µM), for the others: at the highest dose activity change, negative = inhibition, hits mostly inhibitors; hit rate 0.2% among 360,000; AID 720542, 2013;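 further: potency means the concentration at half of the fitted maximal effect; 0% = vehicle wells and -100% = peptide control; nearly all actives have a fitted effect of over 45% in size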
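AMA1 (3D7) with his tag at 25 nM final met compounds first, then biotinylated RON2 peptide at 25 nM; detection used donor plus acceptor beads, 10 µg/mL apiece, read by AlphaScreen after 30 min at room temperature.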
Cycloheximide cs = Cycloheximide Counterscreen for Small Molecule Inhibitors of Shiga Toxin; cell reporter, cycloheximide protein synthesis inhibition counterscreen; max response, %; hit rate 12% among 300,000; in the data active means max response mostly above about 13%, no sharp cut-off; inactive means mostly below about 14%; further: read at 38.3 µM for the half of the compounds with a filed dose; 0% is about no effect
Pf growth 48h = Primary qHTS for delayed death inhibitors of the malarial parasite plastid, 48 hour incubation | hit rate 5.9% among 310,000 | Potency, µM (top dose mostly 28.7 µM), without a hit: top-dose activity change, negative = inhibition, most hits filed as inhibitors | AID 504832, 2011 | P. falciparum luciferase growth in erythrocytes, 48 h; further: potency means the concentration at half of the fitted maximal effect; on the % scale 0 is the no-effect control and ±100 the full control effect
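Growth was read as firefly luciferase luminescence after a 48 h, 37 C, 5% CO2 exposure of compounds to reporter-bearing P. falciparum cultures (0.1% parasitemia, 2% hematocrit final) in Albumax-supplemented RPMI 1640.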
Pf growth 96h = Primary qHTS for delayed death inhibitors of the malarial parasite plastid, 96 hour incubation; Potency, µM (top dose mostly 28.7 µM), inactives show top-dose activity change, negative = inhibition, usual class: inhibitors; hit rate 6.9% among 320,000; P. falciparum luciferase reporter growth, 96 h; further: potency means the concentration at half of the fitted maximal effect; on the % scale 0 is the no-effect control and ±100 the full control effect
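Readout is luminescence from an integrated firefly luciferase in P. falciparum. Red cells, 2% hematocrit and 0.05% parasitemia final, were cultured with compound through two parasite generations (96 hours) at 37 C, 5% CO2.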
HCV inh = qHTS Assay for Inhibitors of Hepatitis C Virus (HCV); Huh7.5.1 HCVcc-Cre infection, luciferase reporter, 44 h; AID 651820, 2012; Potency, µM (titrated, usually from 41.8 µM), inactives show top-dose activity change, negative = inhibition, most hits filed as inhibitors; hit rate 3.4% among 340,000; further: potency means the concentration at half of the fitted maximal effect; on the % scale 0 is the no-effect control and ±100 the full control effect
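A cell-based infection assay in which seeded cells (1,000 per well) receive test compound after 4 h, are inoculated with HCVcc-Cre at approximately 0.5 moi, and are incubated 44 h before luminescence detection.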
* = called active by the depositor; ? = inconclusive; . = not tested or not shown. Unless noted, the call rests on the fitted dose curve; in most records, active means well fitted curve in the direction sought with a large enough effect; inconclusive means small, poorly fitted or top-dose-only effect, or another doubt; inactive means no such curve, though single readings can be large; an effect the other way counts as inactive or inconclusive.

SMILES | Shiga toxin inh | AMA1 RON2 block | Cycloheximide cs | Pf growth 48h | Pf growth 96h | HCV inh
O=C(CN1CCC(NC(=O)c2ccco2)CC1)Nc1ccccc1[N+](=O)[O-] | 15 | . | -1 | ? | ? | .
O=C(NCCN1CCCCC1)c1ccc(Oc2cc(Cl)cc(Cl)c2)o1 | -5 | 11% | -2 | 7.4µM* | 4.7µM* | ?
Cc1ccc(S(=O)(=O)N2[C@@H](c3ccc(Br)cc3)C(C(=O)O)=CC[C@H]2c2ccc3c(c2)OCO3)cc1 | . | -4% | . | . | . | 3%
COc1ccc2c(c1)C(=O)N1[C@H]3c4cc(C)ccc4OC[C@@H]3[C@H](c3ccccc3)[C@]1(C)C(=O)N2 | . | 5% | . | 9.3µM* | ? | ?
CCCCCC(=O)Nc1ccc(S(=O)(=O)NC2=NCCCCC2)cc1 | . | -3% | . | ? | -24% | 8%
CCNC(=O)c1c(NC(=O)c2cc(-c3cc(C)ccc3O)n[nH]2)sc2c1CCCC2 | 17 | 39% | -4 | ? | ? | ?
O=C1C(Cl)=C(NCc2cccnc2)C(=O)c2ccccc21 | 45* | -14% | 22* | 9.3µM* | 8.3µM* | 13µM*
Cc1ccc(C)c(OCc2cc(C(=O)N3CCN(C(=O)c4ccco4)CC3)no2)c1 | 78* | -4% | 42* | -3% | 0% | -6%
O=C(Nc1ccc(C(=O)N2CCCCC2)cc1)c1cccs1 | 68* | -1% | 19* | 42% | 30% | 22%
O=C(N/N=C/c1cccc(Oc2ccccc2)c1)c1cc[n+]([O-])cc1 | 13 | 11% | 2 | 25% | 30% | 22%
CC(=O)N(Cc1ccc(F)cc1)C1=C(NCCc2ccccc2)C(=O)c2ccccc2C1=O | -11 | ? | -2 | . | 0.0037µM* | 10µM*
COc1ccc(OC)c(C2(O)CSC(=Nc3cccnc3)N2Cc2ccco2)c1 (centres undefined) | -2 | -23% | 5 | 12µM* | 4.7µM* | ?
c1cncc(-c2nc3ccccc3o2)c1 | 39 | 6% | 21* | 47% | ? | -1%
Cc1nn(-c2ccccc2)cc1/C=N/O | 28 | -12% | -2 | . | 52% | 3%
Cc1cccc([N+](=O)[O-])c1 | . | 9% | . | 36% | 41% | -16%
O=C(CCNC(=O)c1ccc(Br)cc1)NCC1COc2ccccc2O1 (centres undefined) | 71* | -7% | 23* | ? | 48% | 15%
NC(=O)c1cc(N=Nc2c(N)[nH]n(-c3c(Cl)cc(Cl)cc3Cl)c2=O)ccc1Cl | -10 | -3% | -3 | 1% | 33% | -2%
CC(NC(=O)c1cc(COc2ccc(-n3cncn3)cc2)on1)c1ccc(F)cc1 (centres undefined) | . | -6% | . | . | . | .
Cn1c(=O)c2c(nc(NCCCN3CCOCC3)n2Cc2ccc(Cl)cc2)n(C)c1=O | -14 | -1% | 10 | 33% | 11% | -7%
O=C1C[C@H](c2ccccc2Cl)N1S(=O)(=O)c1ccccc1[N+](=O)[O-] | -1 | . | -4 | . | . | .
COCCN(CC1CCCN(C2Cc3ccccc3C2)C1)C(=O)CCC(F)(F)F (centres undefined) | 7 | -2% | -2 | 5% | 0.41µM* | -11%
CC1CCN(C(=O)C2CCN(S(=O)(=O)c3cc(Cl)ccc3Cl)CC2)CC1 | 11 | -7% | -1 | 2% | ? | 0%
CC(C)c1ccc(N(C(=O)c2csnn2)C(C(=O)NC2CCCC2)c2ccncc2)cc1 (centres undefined) | 66* | 4% | 30* | -13% | 11% | -20%
CCCn1c(N2CCN(CC(=O)c3c[nH]c4ccccc34)CC2)nc2c1c(=O)[nH]c(=O)n2C | -5 | -13% | -1 | 9.3µM* | 0.74µM* | 13µM*
O=C(CCNC(=O)N1CC(=O)Nc2ccccc21)NCc1ccccc1 | . | -6% | . | . | . | .
O=C(c1cc(COc2c(F)cccc2F)on1)N1CCN(C2CCCCC2)C(=O)C1 | 1 | 3% | 3 | ? | ? | -1%
Clc1cccc(-c2nc(-c3ccc(-c4nn[nH]n4)cc3)no2)c1 | . | . | . | 91% | 59% | .
CCn1nnnc1SCC(=O)c1ccc(C)cc1 | 121* | 5% | 38* | 122% | -43% | -9%

Assay outcomes as filed in PubChem BioAssay.
